From PubChem BioAssay
Only a selection was taken, and hits are over-represented in it overall.
GIRK2 activ: opens human GIRK2 potassium channels | calls only for hits at 25 µM | 0.05% of 63,000 active | HEK293-GIRK2 thallium flux, Thallos fluorescence, MPD | P48051 | AID 1259325; call rule not given here
Target sequence (P48051 whole entry, looked up): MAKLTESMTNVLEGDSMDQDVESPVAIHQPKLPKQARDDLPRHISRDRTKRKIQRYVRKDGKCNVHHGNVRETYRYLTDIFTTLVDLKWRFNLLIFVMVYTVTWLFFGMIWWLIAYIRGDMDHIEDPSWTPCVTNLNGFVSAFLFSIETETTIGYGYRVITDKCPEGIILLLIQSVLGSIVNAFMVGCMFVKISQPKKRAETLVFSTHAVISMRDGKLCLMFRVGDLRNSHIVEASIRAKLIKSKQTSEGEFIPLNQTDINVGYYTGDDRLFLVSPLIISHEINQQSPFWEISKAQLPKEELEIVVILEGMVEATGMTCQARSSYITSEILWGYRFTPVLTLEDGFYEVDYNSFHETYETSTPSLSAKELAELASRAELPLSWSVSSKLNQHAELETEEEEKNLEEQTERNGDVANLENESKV
Large screens that a line does not name were inactive.

COc1ccc(C(=O)Oc2ccc(/C=C/c3ccncc3)cc2)cc1	none
O=C(Nc1cccs1)N1CCC(Cn2c(C(F)(F)F)nc3ccccc32)CC1	none
N#Cc1ccc(COCC2CCN(C(=O)NCc3ccc(F)cc3)CC2)cc1	none
COc1cc(/C=C2\SC(=S)N(c3ccc(O)cc3)C2=O)ccc1O	none
Cc1ncc2c(SCC(=O)N3CCN(c4ccccc4F)CC3)ncnc2n1	none
CCOC(=O)c1ccc(-n2c(N3CCCC3)nc3ccccc3c2=O)cc1	none
O=C(Nc1nccs1)c1nnn(-c2ccccc2)c1-c1ccccn1	none
COc1ccccc1C1C(=C(O)c2ccc(OC(C)C)cc2)C(=O)C(=O)N1c1cc(C)on1 (centres undefined)	none
Cc1ccsc1C(O)CNC(=O)NC1CCCCC1 (centres undefined)	none
COc1cccc(-n2nnc(C(=O)NCc3ccc(C(C)C)cc3)c2-c2ccncc2)c1	none
COc1cc(CN2CCC(Cn3c(C)nc4ccccc43)CC2)cc(OC)c1	none
O=C(c1c(F)cccc1Cl)N1CCN(c2ccc3nnc(-c4ccco4)n3n2)CC1	none
CC(C)Sc1ccc(CC(=O)NCCN2CCN(c3ccc(F)cc3)CC2)cc1	none
COc1cn2c(cc1=O)C(=O)N(CCNC(=O)c1cccs1)CC2	none
Cc1nn(C(C)(C)C)c(OC(=O)c2ccc3ccccc3c2)c1S(=O)(=O)c1ccccc1	none
O=C(CSc1nc2ccccc2c(=O)n1Cc1ccc2c(c1)OCO2)Nc1ncn[nH]1	none
COc1ccc(NCCN2N=C(c3ccccc3)Cn3c2nc2c3c(=O)n(C)c(=O)n2C)cc1	none
CC(=O)c1sc(NC(=O)CCCOc2ccc(C(C)(C)C)cc2)nc1C	none
O=C(Nc1ccc(F)cc1)c1nnn(-c2ccccc2Cl)c1-c1ccccn1	none
O=c1n(Cc2cccc(Br)c2)nc2ccc(-c3ccccc3)nn12	none
CN1CCN(c2cc(NC(=O)CCCc3ccccc3)ncn2)CC1	none
COc1ccc(CC(=O)NCCCS(=O)(=O)N2CCN(c3ccccc3)CC2)cc1	none
CCOC(=O)C1=C(C)N=c2s/c(=C/c3cn(C)nc3C)c(=O)n2C1c1ccc(OC)cc1 (centres undefined)	none
COc1ccc(Cn2c(=O)c3nccnc3n(CC(=O)Nc3c(C)cc(C)cc3C)c2=O)cc1	none
CCCCNC(=O)Cn1cc(-c2nc(-c3ccc(OC)cc3)no2)ccc1=O	none
COc1nn(C)cc1C(=O)NCCN1CCN(C(=O)OC(C)(C)C)CC1	none
Cc1ccc(-c2cc3c(=O)n(Cc4nc(-c5cccc(Br)c5)no4)ncn3n2)c(C)c1	none
O=S(=O)(Cc1ccc(C(F)(F)F)cc1)NCC1COC2(CCCCC2)O1 (centres undefined)	none
CCn1cc(/C=c2/sc3n(c2=O)C(c2ccccc2)C(C(=O)Nc2ccccc2C)=C(C)N=3)c(C)n1 (centres undefined)	none
O=C(c1ccc(Cl)cc1Cl)N1CCC(Oc2ccccn2)CC1	none
O=C(NCC1CCN(c2ccccn2)CC1)c1ccc(Cl)s1	none
C#Cc1cccc(Nc2ncnc3ccc(OCCCCNCCS(C)(=O)=O)cc23)c1	none
O=C(c1nnn(-c2ccccc2Cl)c1-c1ccccn1)N1CCN(c2ncccn2)CC1	none
CCC(C)n1c(C)cn2c3c(=O)n(CCN4CCOCC4)c(=O)n(C)c3nc12 (centres undefined)	none
O=C(CSc1nc(-c2ccccc2)[nH]c1-c1ccc(F)cc1)NCC1CCCO1 (centres undefined)	GIRK2 activ active
COc1ccccc1C(O)Cn1cc(C(=O)N2CCN(C(=O)OC(C)(C)C)CC2)nn1 (centres undefined)	none
COCCNC(=O)CSc1nc(-c2ccc(C)cc2)[nH]c1-c1ccccc1	none
O=C(Nc1ccc2c(c1)OCCO2)c1nnn(-c2ccccc2Cl)c1-c1ccccn1	GIRK2 activ active
CCOC(=O)C1=C(C)N=c2s/c(=C/c3c(C)nn(C)c3C)c(=O)n2C1c1ccccc1 (centres undefined)	GIRK2 activ active
COc1cc(/C=C2/SC(=S)N(c3ccccc3Cl)C2=O)ccc1O	GIRK2 activ active
Cc1[nH]ncc1CNC(=O)c1nnn(-c2ccccc2Cl)c1-c1ccccn1	none
CCCCn1c(C(=O)NCCCOC)cc2c(=O)n(C)c(=O)n(C)c21	none
COc1ccc(-c2nc(SCC(=O)NCC3CCCO3)c(-c3ccc(C)cc3)[nH]2)cc1OC (centres undefined)	none
CCOc1ccc(-c2nc(SCC(=O)NCCCOC)c(-c3ccccc3)[nH]2)cc1OC	none
COc1ccc(OC)c(NC(=O)CSC2=NNC3C4CC(c5ccc(F)cc5)NN4C=CN23)c1 (centres undefined)	none
COc1ccc(CCC(=O)Nc2ccc(Cn3cnc(C(=O)Nc4ccccc4OC)c3)cc2)cc1	none
COc1cc(/C=C2\SC(=S)N(c3cccc(O)c3)C2=O)ccc1O	none
O=C(NCCC(O)c1cccc2ccccc12)C(=O)NCc1ccc(Cl)cc1 (centres undefined)	none
Cc1csc(NC(=O)c2nnn(-c3ccccc3Cl)c2-c2ccccn2)n1	GIRK2 activ active
COc1ccc(Cl)cc1NC(=O)CSc1nc2c(-c3ccc(C)cc3)csc2c(=O)n1C	none
O=C(CSC1CCCC1)NCCCn1ccnc1-c1ccccc1	none
NC(=O)c1ccc(NC(=O)CCc2csc(NC(=O)c3ccc[nH]c3=O)n2)cc1	none
Cc1cc(O)c2c(CN3CCN(c4cccc(Cl)c4)CC3)cc(=O)oc2c1	none
COc1ccc(-c2noc(Cc3nnc(-c4cccc(Br)c4)o3)n2)cc1OC	none
COc1cccc(C(=O)Nc2nc(-c3cc4ccccc4o3)cs2)c1OC	none
CCOC(=O)CCC(=O)Nc1ccccc1NC(=O)c1ccccc1C(F)(F)F	none
Cc1ccc(N2CCn3c2nc2c3c(=O)n(CCN3CCCCC3)c(=O)n2C)cc1C	none
COc1ccc(C2CCN(C(=O)c3ccc(OC)cc3OC)C2)cc1 (centres undefined)	none
CNC(=O)CCNS(=O)(=O)c1cc(N(C)S(C)(=O)=O)c(C)cc1C	none
CCOCCn1c(=O)c2c(nc3n2CC(C)CN3c2ccc(OCC)cc2)n(C)c1=O (centres undefined)	none
COc1ccc(OC)c(NC(=O)c2n[nH]n3c2nc(=O)c2cc(Cl)ccc23)c1	none
CCOC(=O)c1sc(NC(=O)CC2SC(N3CCOCC3)=NC2=O)cc1C (centres undefined)	none
CCOC(=O)c1c(NCc2ccc3c(c2)OCO3)c2cccc(C)c2[nH]c1=O	none
Cc1ccccc1-n1nnc(C(=O)Nc2cccc(C(C)C)c2)c1-c1ccncc1	GIRK2 activ active
COCCCNC(=O)CSc1nc(-c2cccc(F)c2)[nH]c1-c1ccccc1	GIRK2 activ active
O=S(=O)(c1ccccc1C(F)(F)F)N1CCN(c2cc(N3CCCC3)ncn2)CC1	none
CCCn1c(-n2nc(C)cc2C)nc2c1c(=O)n(CC(N)=O)c(=O)n2C	none
CCc1ccccc1NC(=O)N1CCN(c2ccc(-n3cccc3)nn2)CC1	none
Cc1ccccc1-n1nnc(C(=O)N2CCN(S(C)(=O)=O)CC2)c1-c1ccncc1	none
O=C(CSc1ncccc1-c1nc2ccccc2[nH]1)NCC1CCCO1 (centres undefined)	none
Cc1ccc(NC(=O)N2CCN(c3cc(-n4cccc4)ncn3)CC2)c(C)c1	none
COc1cccc(C(=O)Nc2ccc3c(c2)CCC(=O)N3CCC(C)C)c1	none
CCc1cccc2c1[nH]c1cc(NC(=O)CCc3c(C)[nH]c(=O)[nH]c3=O)ccc12	none
